As a reminder, the AC50 is the midpoint of the concentration-response curve, whichever way the signal moves.

The target in assay [1] is Transcription factor E2F1 (Homo sapiens) (UniProt Q01094). The assay is described as follows: ATG_E2F_CIS: Attagene CIS-FACTORIAL HepG2 Assay for human E2F Transcription Factor 1 (AID 2282935). Particulars: HepG2 Attagene cis-reporter, E2F reporter RNA transcripts; actives raise or lower the signal. Summed up:
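HepG2 cells transiently transfected with multiplexed cis-element reporter units, dosed for 24 h. Reporter mRNA measured by RT-PCR, 6-FAM primer-extension labeling, HpaI digestion and capillary electrophoresis; bidirectional fit versus DMSO baseline.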

Assay [2] is described as follows: ATG_E_Box_CIS: Attagene CIS-FACTORIAL HepG2 Assay for human Enhancer Box (E-box) (AID 2282936). Particulars: HepG2 E-box cis-reporter transcription, actives raise or lower the signal. Summed up: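 HepG2 cells transiently transfected with multiplexed cis-element reporter units sensing endogenous transcription factor activity; 24 h compound exposure. Reporter mRNA measured by RT-PCR, 6-FAM primer extension, HpaI digestion and capillary electrophoresis; bidirectional fit versus DMSO.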

The nature of assay [3]: ATG_M_61_CIS: Attagene CIS-FACTORIAL HepG2 Assay for M61 Transcription Factor (Internal Marker) (AID 2282937). Particulars: HepG2 Attagene CIS-FACTORIAL M61 internal marker reporter; actives raise or lower the signal. An outline of the steps:
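Cells were transfected with reporter units under cis-regulatory promoters, treated with chemicals for 24 h, then lysed for RNA. Reporter transcripts were quantified by RT-PCR and capillary electrophoresis, and activity was fitted bidirectionally against DMSO.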

Assay [4] can be described thus: ATG_EGR_CIS: Attagene CIS-FACTORIAL HepG2 Assay for human Early Growth Response 1 (EGR1) (AID 2282938). Particulars: HepG2 Attagene CIS-FACTORIAL EGR reporter mRNA; actives raise or lower the signal. An outline of the steps: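 Endogenous TF activity in HepG2 liver cells was gauged through cis-promoter reporter constructs transiently transfected. After 24 h dosing, reporter mRNA was quantified by RT-PCR and capillary electrophoresis, and curves fitted in both directions versus DMSO.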

Assay [5] in a line: ATG_M_19_CIS: Attagene CIS-FACTORIAL HepG2 Assay for M19 Transcription Factor (Internal Marker) (AID 2282939). The following applies: HepG2 Attagene CIS-FACTORIAL M19 internal marker reporter; actives raise or lower the signal. Summed up:
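Signals come from fluorescence of labelled reporter-specific PCR fragments resolved by capillary electrophoresis, following 24 h treatment of HepG2 cells transfected with cis-promoter reporter units; activity was fitted in both directions relative to DMSO.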

Assay [6] in a line: ATG_ERE_CIS: Attagene CIS-FACTORIAL HepG2 Assay for Estrogen Response Element (ERE) (AID 2282940). The following applies: HepG2 ERE cis-reporter, Attagene RNA transcript; actives raise or lower the signal. Summed up: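 Fluorescence of capillary-separated, FAM-labelled reporter cDNA fragments indicates reporter mRNA levels in HepG2 cells exposed to chemicals for 24 h. Transient transfection with cis-regulated units; data fitted in both directions against DMSO.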

Assay [7] in a line: ATG_Ets_CIS: Attagene CIS-FACTORIAL HepG2 Assay for human Erythroblast Transformation Specific (ETS) (AID 2282941). Particulars: HepG2 ETS cis-reporter transcription, actives raise or lower the signal. Summed up: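 Steps: transfect HepG2 with multiple reporter units; treat compound 24 h; isolate RNA, DNase-treat, reverse-transcribe; PCR-amplify, label with 6-FAM, digest with HpaI; separate by capillary electrophoresis. Activity fitted both directions versus DMSO.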

Assay [8] concerns the target Hepatocyte nuclear factor 3-beta (Homo sapiens) (UniProt Q9Y261). The experiment in a line: ATG_FoxA2_CIS: Attagene CIS-FACTORIAL HepG2 Assay for human Forkhead box A2 (FOXA2) (AID 2282942). Particulars: HepG2 cis-reporter transcription factor activity, 24 h; actives raise or lower the signal. An outline of the steps: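 Endogenous transcription factor activity was read in HepG2 cells carrying transiently transfected cis-promoter reporter units. After 24 h dosing, reporter mRNA was quantified by RT-PCR and capillary electrophoresis, and values fitted bidirectionally versus DMSO.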

Assay [9] is described as follows: ATG_FoxO_CIS: Attagene CIS-FACTORIAL HepG2 Assay for human Forkhead box O (FoxO) (AID 2282943). The following applies: HepG2 Attagene cis-reporter, FoxO element, mRNA; actives raise or lower the signal. Summed up:
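24 h chemical exposure, HepG2 with transient cis-MRTU transfection. RNA extraction, oligo(dT) RT, reporter-specific PCR, primer-extension labelling, HpaI digestion, CE fragment analysis; bidirectional fit, DMSO baseline.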

A short description of assay [10]: ATG_GATA_CIS: Attagene CIS-FACTORIAL HepG2 Assay for human GATA Binding Protein (AID 2282944). Particulars: HepG2 GATA cis-element reporter, Attagene multiplex mRNA; actives raise or lower the signal. An outline of the steps:
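After transfecting HepG2 cells with multiple cis-regulated reporter units, chemicals are dosed for 24 h; isolated RNA undergoes RT-PCR and fluorescent labeling before capillary electrophoresis, with activity expressed against DMSO.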

Each structure is given as a SMILES string. Where a structure was tested more than once in an assay, its records may differ in their call. Activity calls are given as the source filed them. The calls were made as follows: active = hit-call score of the fitted dose curve at least 0.9, where 1 is the maximum; inactive = score below 0.9.

Sequence of Transcription factor E2F1 (Homo sapiens) (Q01094 whole entry, looked up): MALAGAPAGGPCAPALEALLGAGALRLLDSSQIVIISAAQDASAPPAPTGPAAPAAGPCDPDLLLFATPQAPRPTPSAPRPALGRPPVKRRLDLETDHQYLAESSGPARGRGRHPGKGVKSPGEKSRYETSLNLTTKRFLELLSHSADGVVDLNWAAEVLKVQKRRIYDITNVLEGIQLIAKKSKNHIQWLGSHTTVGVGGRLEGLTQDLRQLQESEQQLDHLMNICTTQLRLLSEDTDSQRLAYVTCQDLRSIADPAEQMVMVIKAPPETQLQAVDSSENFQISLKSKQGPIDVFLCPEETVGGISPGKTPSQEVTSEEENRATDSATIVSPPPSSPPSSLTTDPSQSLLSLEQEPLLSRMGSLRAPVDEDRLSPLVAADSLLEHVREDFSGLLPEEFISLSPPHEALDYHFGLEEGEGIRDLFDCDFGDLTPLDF
Sequence of Hepatocyte nuclear factor 3-beta (Homo sapiens) (Q9Y261 whole entry, looked up): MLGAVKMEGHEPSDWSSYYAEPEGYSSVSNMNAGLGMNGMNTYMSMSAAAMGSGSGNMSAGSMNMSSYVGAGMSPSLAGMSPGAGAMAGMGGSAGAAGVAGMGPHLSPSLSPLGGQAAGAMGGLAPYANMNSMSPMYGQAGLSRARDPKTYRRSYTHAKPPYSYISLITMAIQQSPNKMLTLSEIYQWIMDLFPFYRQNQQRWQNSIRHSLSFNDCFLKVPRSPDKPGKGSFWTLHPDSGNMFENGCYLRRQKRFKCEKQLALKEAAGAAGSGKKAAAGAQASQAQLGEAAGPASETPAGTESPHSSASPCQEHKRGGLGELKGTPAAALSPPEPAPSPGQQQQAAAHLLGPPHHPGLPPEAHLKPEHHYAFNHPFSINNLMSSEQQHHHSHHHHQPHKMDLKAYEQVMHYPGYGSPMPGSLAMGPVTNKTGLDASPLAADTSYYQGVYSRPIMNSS

Consider `COP(=S)(OC)Oc1ccc(SC)c(C)c1`, for which the compound was called inactive in assay [1], in assay [2], in [3], in assay [4], in [5] and in [7]. Also, the compound was called inactive in assay [8], in assay [9] and in assay [10]. The half-maximal activity concentration (AC50) in assay [6] is 17.7 µM (active).
`CC(C)OC(=O)Nc1cccc(Cl)c1`: the call in [1], in [2], in assay [3], in [5], in [6] and in [7] was inactive. Moreover, the result in assay [8], in [9] and in assay [10] was inactive. Besides, the AC50 in assay [4] was 94.5 µM (active).
Turning to `CCC(C)(NC(=O)c1cc(Cl)c(C)c(Cl)c1)C(=O)CCl` (centres undefined), the compound was classed as inactive in assay [1], in assay [2], in assay [3], in assay [4], in assay [5] and in assay [6]. The call in assay [7], in assay [8], in assay [9] and in assay [10] was inactive.
As to `O=C1c2ccccc2C(=O)N1SC(Cl)(Cl)Cl`, the outcome in assay [1], in [2], in assay [3], in assay [4], in [5] and in assay [6] was inactive. In addition, the result in assay [7], in [8], in [9] and in assay [10] was inactive.
In the case of `CNC(=O)Oc1ccccc1OC(C)C`, the compound was classed as inactive in assay [1], in [2], in [3], in [4], in [5] and in assay [6]. For the same compound, the result in assay [7], in assay [8], in [9] and in assay [10] was inactive.
For the compound `O=C(O)C(F)(F)C(F)(F)C(F)(F)C(F)(F)C(F)(F)C(F)(F)C(F)(F)F`, the outcome in assay [1], in assay [2], in assay [3], in assay [4], in assay [5] and in assay [7] was inactive. Besides, the call in [8], in assay [9] and in assay [10] was inactive.
For the compound `CNC(=O)/C=C(\C)OP(=O)(OC)OC`, the compound was called inactive in assay [1], in [2], in assay [3], in assay [4], in assay [5] and in assay [6]. Also, the result in assay [7], in [8], in assay [9] and in [10] was inactive.
Consider `CCc1ccc(C(=O)NN(C(=O)c2cc(C)cc(C)c2)C(C)(C)C)cc1`, for which the compound was called inactive in assay [1], in assay [2], in [3], in [5], in assay [6] and in assay [7]. Moreover, the compound was classed as inactive in assay [8], in [9] and in [10]. Also, in [4], the AC50 is 16.5 µM (active).
`COP(=S)(OC)Oc1ccc([N+](=O)[O-])cc1`: the outcome in [1], in assay [2], in assay [3], in [4], in [5] and in [6] was inactive. Also, the call in assay [7], in assay [8], in assay [9] and in assay [10] was inactive.
Regarding `CC[C@H](C)[C@H]1O[C@]2(C=C[C@@H]1C)C[C@@H]1C[C@@H](C/C=C(\C)[C@@H](O[C@H]3C[C@H](OC)[C@@H](O[C@H]4C[C@H](OC)[C@@H](O)[C@H](C)O4)[C@H](C)O3)[C@@H](C)/C=C/C=C3\CO[C@@H]4[C@H](O)C(C)=C[C@@H](C(=O)O1)[C@]34O)O2` (tested in a mixture with another compound), the compound was called inactive in assay [1], in [2], in assay [3], in assay [4], in assay [5] and in [6]. Further, the compound was classed as inactive in assay [7], in assay [8], in assay [9] and in assay [10].
For the compound `CC(C)(C)C(O)C(Oc1ccc(Cl)cc1)n1cncn1` (centres undefined), the compound was called inactive in assay [1], in assay [2], in [3], in [4], in [5] and in [7]. In addition, the compound was called inactive in assay [8], in assay [9] and in assay [10]. In assay [8], the AC50 was 16.9 µM (active).
For the compound `CCOCN(C(=O)CCl)c1c(C)cccc1CC`, the call in assay [1], in [2], in assay [3], in [4], in [5] and in [6] was inactive. Also, the compound was called inactive in [7], in [8], in assay [9] and in assay [10].
Take `O=[N+]([O-])/N=C1\NCCN1Cc1ccc(Cl)nc1`: the outcome in [1], in assay [2], in assay [3], in assay [4], in assay [5] and in assay [6] was inactive. The compound was classed as inactive in assay [7], in [8], in assay [9] and in assay [10].
In the case of `COP(=O)(OC)OC=C(Cl)Cl`, the call in assay [1], in [2], in [3], in assay [5], in [6] and in assay [7] was inactive. For the same compound, the call in assay [8], in assay [9] and in assay [10] was inactive. For the same compound, the AC50 in assay [4] is 14.4 µM (active).

These data come from PubChem BioAssay (EPA / NIEHS).
